The nature of experiment [1]: Cell Viability - NIH 3T3 (AID 541; active = well fitted curve in the direction sought with a large enough effect; an effect the other way counts as inactive or inconclusive;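 note: cells exposed to compound for 40 hours; plate controls were DMSO alone for no effect and tamoxifen positive control for full effect; nearly all actives have a fitted effect of over 25% in size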). Conditions: NIH 3T3 cell viability, qHTS; activity change, negative = cytotoxicity: at 92.2 µM (top of the series). The method, boiled down: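 qHTS format; 40 hr compound exposure, 37 °C; CellTiter-Glo luminescence (cellular ATP) read-out after 20 min at RT. Decrease in ATP = cytotoxicity; AC50 from standard Hill fit.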
(Quantitative high-throughput screening tests each substance at several concentrations.)

Experiment [2] concerns the target Estrogen receptor (Homo sapiens) (UniProt P03372). Briefly: qHTS assay for small molecule antagonists of estrogen receptor alpha signaling (AID 588513; active = well fitted curve in the direction sought with a large enough effect in the signal ratio, with a control signal flat, not every such curve was filed as active; the % refers to the signal ratio; note: % is set by controls: 0 for no effect and ±100 for the full control effect). The method in brief: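 ER-alpha-UAS-bla GripTite HEK 293 cells in 2% charcoal/dextran-treated FBS medium; compounds titrated (1:2, duplicate), then stimulated with 0.5 nM 17-beta-estradiol for 18 h at 37C. CCF4 beta-lactamase fluorescence; Hill-fit IC50 and efficacy.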

The target in experiment [3] is Glucocorticoid receptor (Homo sapiens) (UniProt P04150). Briefly: qHTS assay for small molecule agonists of glucocorticoid receptor signaling (AID 588532; active = well fitted curve in the direction sought with a large enough effect in the signal ratio, with a control signal flat; the % refers to the signal ratio;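 note: 100% = dexamethasone at 0.1 µM and 0% = DMSO only wells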). The following applies: HeLa MMTV-bla, beta-lactamase ratio, agonist, 18 h; stronger effect = higher value; percent of dexamethasone control, DMSO zero. The method, boiled down: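 MMTV-bla HeLa beta-lactamase reporter cells in 1% charcoal/dextran FBS medium, compounds up to 92 uM for 18 h at 37 C, CCF4 readout; normalized to 0.1 uM dexamethasone (100%), EC50 and efficacy from Hill fits.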
Sequence of Glucocorticoid receptor (Homo sapiens) (P04150 whole entry, looked up): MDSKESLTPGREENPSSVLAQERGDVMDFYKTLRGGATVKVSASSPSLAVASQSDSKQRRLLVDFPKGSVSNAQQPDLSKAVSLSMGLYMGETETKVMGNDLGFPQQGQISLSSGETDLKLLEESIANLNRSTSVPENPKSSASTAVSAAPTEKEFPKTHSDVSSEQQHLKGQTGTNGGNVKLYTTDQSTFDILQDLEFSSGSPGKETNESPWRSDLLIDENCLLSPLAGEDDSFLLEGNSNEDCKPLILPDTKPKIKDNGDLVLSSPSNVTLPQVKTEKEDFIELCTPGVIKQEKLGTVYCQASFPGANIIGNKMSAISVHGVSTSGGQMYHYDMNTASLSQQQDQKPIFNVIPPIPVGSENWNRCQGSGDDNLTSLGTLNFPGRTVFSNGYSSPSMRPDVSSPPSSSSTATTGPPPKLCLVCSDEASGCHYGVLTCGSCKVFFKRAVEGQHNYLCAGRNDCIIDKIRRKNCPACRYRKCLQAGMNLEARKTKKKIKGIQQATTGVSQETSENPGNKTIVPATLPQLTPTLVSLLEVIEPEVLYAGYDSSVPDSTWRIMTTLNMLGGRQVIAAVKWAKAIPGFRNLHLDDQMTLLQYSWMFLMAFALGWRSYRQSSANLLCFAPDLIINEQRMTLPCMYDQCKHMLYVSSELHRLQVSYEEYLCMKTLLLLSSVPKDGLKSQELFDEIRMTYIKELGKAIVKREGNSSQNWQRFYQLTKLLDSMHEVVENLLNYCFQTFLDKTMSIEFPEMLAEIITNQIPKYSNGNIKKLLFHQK

Experiment [4] has the same target. Briefly: qHTS assay for small molecule antagonists of glucocorticoid receptor signaling (AID 588533; active = well fitted inhibition curve with a large enough effect in the signal ratio, with a control signal flat, not every such curve was filed as active; the % refers to the signal ratio;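 note: cells stimulated with 2 nM dexamethasone as agonist; % is set by controls: 0 for no effect and ±100 for the full control effect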). The method in brief:
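Antagonist-mode qHTS: compound titrations added to GRE-bla HeLa cells, then dexamethasone 2 nM final; 18 h, 37 C. CCF4 FRET fluorescence normalized to dexamethasone and DMSO; IC50 from Hill fit.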

Experiment [5] concerns the target Peroxisome proliferator-activated receptor gamma (Homo sapiens) (UniProt P37231). Briefly: qHTS assay for small molecule agonists of peroxisome proliferator-activated receptor gamma signaling (AID 588536; active = well fitted curve in the direction sought with a large enough effect in the signal ratio, with a control signal flat, not every such curve was filed as active; the % refers to the signal ratio;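 note: 0% = DMSO basal wells and 100% = rosiglitazone at 2 µM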). The method in brief:
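This is an agonist-mode beta-lactamase reporter assay in HEK293 PPAR-gamma-UAS-bla cells with 1% charcoal/dextran FBS. Compound titrations ran 16 h at 37 C before CCF4 detection. EC50 and efficacy are Hill fits scaled to 2 uM rosiglitazone (100%) and DMSO basal.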

The target of experiment [6] is Thyroid hormone receptor beta (Homo sapiens) (UniProt P10828). Briefly: qHTS assay for small molecule agonists of thyroid hormone receptor beta signaling (AID 588545).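 Note: 0% = DMSO only and 100% = 10 nM T3.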 The method in brief: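 Efficacy and EC50 values derive from Hill fits of qHTS titration data, normalized to 10 nM T3 and DMSO-only wells. HEK 293 reporter cells were stimulated for 18 hrs at 37 C, with beta-lactamase activity measured by CCF4 fluorescence.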
Sequence of Thyroid hormone receptor beta (Homo sapiens) (P10828 whole entry, looked up): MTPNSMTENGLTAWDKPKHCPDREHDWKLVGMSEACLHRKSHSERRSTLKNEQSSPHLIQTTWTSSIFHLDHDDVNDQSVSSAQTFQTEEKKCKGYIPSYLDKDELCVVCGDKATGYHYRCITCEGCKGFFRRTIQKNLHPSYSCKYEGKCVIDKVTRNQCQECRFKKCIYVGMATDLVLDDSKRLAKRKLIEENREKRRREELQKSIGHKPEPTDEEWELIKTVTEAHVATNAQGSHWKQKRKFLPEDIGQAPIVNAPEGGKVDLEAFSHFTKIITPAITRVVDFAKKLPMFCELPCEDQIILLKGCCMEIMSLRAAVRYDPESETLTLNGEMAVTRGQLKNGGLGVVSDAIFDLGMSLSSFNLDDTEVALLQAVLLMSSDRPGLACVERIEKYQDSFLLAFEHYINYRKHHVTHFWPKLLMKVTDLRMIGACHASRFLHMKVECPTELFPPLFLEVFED

For experiment [7] the target is unchanged. Briefly: qHTS assay for small molecule antagonists of thyroid hormone receptor beta signaling (AID 588547; active = well fitted inhibition curve with a large enough effect in the signal ratio, with a control signal flat, not every such curve was filed as active; the % refers to the signal ratio;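 note: cells stimulated with 0.4 nM T3 agonist during compound exposure; % is set by controls: 0 for no effect and ±100 for the full control effect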). Conditions: TR-UAS-bla HEK293, beta-lactamase ratio, antagonist mode, 18 h. The method, boiled down:
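TR-UAS-bla GripTite HEK293 cells in 2% charcoal/dextran FBS medium; compounds 0.59 nM to 92 uM with T3 at 0.4nM final, 18 h at 37 C. Beta-lactamase read by CCF4 fluorescence (460/530 nm); Hill fits gave IC50 and efficacy.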

The nature of experiment [8]: qHTS assay for small molecule disruptors of the mitochondrial membrane potential - 5 hr assay (AID 651755). Note: % is set by controls: 0 for no effect and ±100 for the full control effect; nearly all actives have a fitted effect of over 40% in size. The method in brief:
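Read-out: ratiometric Mito-MPS fluorescence, green monomer (ex 490/em 535) vs red mitochondrial aggregate (ex 540/em 590). HepG2 cells treated 5 hr at 37C before 30 min dye loading.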

The target in experiment [9] is Tumor necrosis factor (Homo sapiens) (UniProt P01375). Briefly: qHTS assay to identify small molecules that stimulate Tumor Necrosis Factor-alpha (TNF-alpha) secretion (AID 651757; active = well fitted curve in the direction sought with a large enough effect in the signal ratio; the % refers to the signal ratio; note: 0% is about no effect). The method in brief:
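THP-1 cells, 3000/well; compound 17 hrs, 37 C; add cryptate/XL665 anti-TNF-alpha antibody pair; 3 hr RT; TR-FRET (HTRF) read of secreted TNF-alpha. Quantitative HTS format.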

The target of experiment [10] is Nuclear receptor ROR-gamma (Homo sapiens) (UniProt P51449). Briefly: qHTS assay for small molecule antagonists of the retinoid-related orphan receptor gamma (ROR-gamma) signaling pathway (AID 651802; active = well fitted curve in the direction sought with a large enough effect; an effect the other way counts as inactive or inconclusive;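 note: CHO cells with doxycycline-induced ROR-gamma expression; luciferase reporter luminescence driven by ROR response element; % is set by controls: 0 for no effect and ±100 for the full control effect; nearly all actives have a fitted effect of over 60% in size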). The method in brief: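 Luciferase read-out: ONE-Glo luminescence after 30 min at room temperature, following 16hr doxycycline induction at 37C, 5% CO2 of CHO cells with TET-inducible ROR and RORE-LUC reporter; decreased luminescence = reduced reporter activity.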
Sequence of Nuclear receptor ROR-gamma (Homo sapiens) (P51449 whole entry, looked up): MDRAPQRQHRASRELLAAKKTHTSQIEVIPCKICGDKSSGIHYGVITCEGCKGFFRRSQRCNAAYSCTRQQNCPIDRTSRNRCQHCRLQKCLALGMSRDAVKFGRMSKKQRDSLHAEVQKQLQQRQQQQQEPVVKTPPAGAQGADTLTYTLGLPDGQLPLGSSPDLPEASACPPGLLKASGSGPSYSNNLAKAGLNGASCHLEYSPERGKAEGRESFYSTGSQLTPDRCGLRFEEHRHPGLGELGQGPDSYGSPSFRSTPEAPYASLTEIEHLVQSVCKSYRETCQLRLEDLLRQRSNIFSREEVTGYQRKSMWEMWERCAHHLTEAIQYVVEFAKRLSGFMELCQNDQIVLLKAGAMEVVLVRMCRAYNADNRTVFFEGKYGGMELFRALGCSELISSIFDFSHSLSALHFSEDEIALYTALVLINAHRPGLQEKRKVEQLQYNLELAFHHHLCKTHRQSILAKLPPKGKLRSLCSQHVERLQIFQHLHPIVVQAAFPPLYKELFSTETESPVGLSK

The target in experiment [11] is Bile acid receptor (Homo sapiens) (UniProt Q96RI1). Briefly: qHTS assay for small molecule agonists of farnesoid X receptor signaling (AID 588527).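 Note: 0% = vehicle basal and 100% = reference agonist.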 Conditions: HEK293T FXR-UAS-bla, beta-lactamase ratio, 16 h; stronger effect = higher value. The method in brief: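 Agonist-mode beta-lactamase reporter in GeneBLAzer FXR-UAS-bla HEK293T cells, titration up to 92 uM, 16 h exposure at 37 C, CCF4 fluorescence. Response scaled to DMSO (0%) and 100 uM chenodeoxycholic acid (100%), then Hill-fitted for EC50 and efficacy.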
Sequence of Bile acid receptor (Homo sapiens) (Q96RI1 whole entry, looked up): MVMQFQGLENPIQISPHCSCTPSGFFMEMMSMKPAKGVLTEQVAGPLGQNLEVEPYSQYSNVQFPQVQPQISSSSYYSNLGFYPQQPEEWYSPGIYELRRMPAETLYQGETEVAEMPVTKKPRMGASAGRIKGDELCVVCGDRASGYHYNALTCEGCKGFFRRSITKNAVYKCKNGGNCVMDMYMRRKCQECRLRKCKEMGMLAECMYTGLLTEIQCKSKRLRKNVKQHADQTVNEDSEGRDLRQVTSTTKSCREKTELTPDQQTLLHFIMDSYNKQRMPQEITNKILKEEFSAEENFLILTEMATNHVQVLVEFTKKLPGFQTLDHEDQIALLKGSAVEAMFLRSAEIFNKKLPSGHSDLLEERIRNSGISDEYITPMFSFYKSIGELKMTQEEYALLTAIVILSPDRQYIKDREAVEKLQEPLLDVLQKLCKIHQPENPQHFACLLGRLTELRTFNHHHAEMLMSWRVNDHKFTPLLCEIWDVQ

Experiment [12] deals with Peroxisome proliferator-activated receptor delta (Homo sapiens) (UniProt Q03181). Briefly: qHTS assay for small molecule agonists of peroxisome proliferator-activated receptor delta signaling (AID 588534).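 Note: 0% = DMSO basal wells and 100% = positive control agonist at 10 µM.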 The method in brief: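 Titration series tested in agonist mode on beta-lactamase reporter cells; 18 hrs at 37 C after a 5 hr pre-incubation. Readout: CCF4 fluorescence, 2 hrs RT. Hill equation gives EC50 and maximal response.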
Sequence of Peroxisome proliferator-activated receptor delta (Homo sapiens) (Q03181 whole entry, looked up): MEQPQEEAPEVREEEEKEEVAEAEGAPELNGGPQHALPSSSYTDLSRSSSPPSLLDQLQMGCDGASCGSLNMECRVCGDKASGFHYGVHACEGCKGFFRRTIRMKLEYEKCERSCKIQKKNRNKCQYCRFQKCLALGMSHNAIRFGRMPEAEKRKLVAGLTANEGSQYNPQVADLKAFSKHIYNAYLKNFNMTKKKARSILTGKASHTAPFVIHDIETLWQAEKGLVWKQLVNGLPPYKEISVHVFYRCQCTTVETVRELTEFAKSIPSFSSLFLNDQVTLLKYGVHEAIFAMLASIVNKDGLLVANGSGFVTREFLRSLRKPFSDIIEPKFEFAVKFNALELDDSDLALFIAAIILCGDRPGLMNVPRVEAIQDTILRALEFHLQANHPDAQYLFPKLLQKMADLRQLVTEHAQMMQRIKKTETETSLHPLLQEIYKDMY

Experiment [13] in a line: qHTS assay for small molecule antagonists of peroxisome proliferator-activated receptor delta signaling (AID 588535; active = well fitted inhibition curve with a large enough effect in the signal ratio, with a control signal flat, not every such curve was filed as active; the % refers to the signal ratio;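 for max response: cells co-treated with a PPAR-delta agonist as stimulator during compound exposure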). The following applies: HEK293T PPARd-UAS-bla, beta-lactamase FRET ratio, 18 h; 460 nm channel. The method in brief:
(§1)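 Beta-lactamase reporter read-out (405 nm excitation, 460/530 nm emission) after CCF4 loading for 2 hrs at RT. HEK293T PPAR-delta-UAS-bla cells, 2% charcoal/dextran FBS, compounds for 18 hrs at 37 C. Hill fit gave IC50 and efficacy.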

The target of experiment [14] is Peroxisome proliferator-activated receptor delta (Homo sapiens) (UniProt Q03181). The description is as above. The method, boiled down: as §1
Experiment [15] addresses Peroxisome proliferator-activated receptor gamma (Homo sapiens) (UniProt P37231). Briefly: qHTS assay for small molecule antagonists of peroxisome proliferator-activated receptor gamma signaling (AID 588537; active = well fitted inhibition curve with a large enough effect in the signal ratio, with a control signal flat, not every such curve was filed as active; the % refers to the signal ratio;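 note: reporter cells co-stimulated with 50 nM rosiglitazone agonist during compound treatment; % of control where 0% means no effect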). The method in brief: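 Read-out: CCF4 fluorescence (ex 405, em 460/530 nm) after 2 h at RT. Cells were HEK293 carrying a UAS-bla reporter and treated 16 h at 37 C with compound plus rosiglitazone (50 nM final). Normalized to rosiglitazone and DMSO.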

For experiment [16], the target named is Vitamin D3 receptor (Homo sapiens) (UniProt P11473). Briefly: qHTS assay for small molecule agonists of vitamin D receptor signaling (AID 588543).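 Note: 0% = DMSO basal and 100% = reference agonist control.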 The method in brief:
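VDR-UAS-bla HEK293T cells, 2000/well, 2% charcoal-stripped FBS; compound titration 16 h at 37 C; CCF4 beta-lactamase ratio read. Normalized to 50 nM 1-alpha,25-dihydroxyvitamin D3 (100%) and DMSO; Hill fit gives EC50, efficacy.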

Experiment [17] is described as follows: qHTS assay for small molecule activators of the nuclear factor-kappa B (NF-kB) signaling pathway (AID 651749; active = well fitted activation curve with a large enough effect in the signal ratio; the % refers to the signal ratio; note: % of control where 0% means no effect). Conditions: NF-kB-bla ME-180 cells, beta-lactamase FRET ratio, 16 h; stronger effect = higher value. The method in brief: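 NF-kB-bla ME-180 cells, 2,000/well; 23 nL compound or DMSO pinned; 16 hr, 37C/5% CO2; beta-lactamase FRET read-out.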
Experiment [18] can be described thus: qHTS assay for small molecule agonists of the antioxidant response element (ARE) signaling pathway measured by Nrf2-dependant transcriptional activity (AID 720636; active = well fitted curve in the direction sought with a large enough effect in the repeat runs; an effect the other way counts as inactive or inconclusive;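 note: HepG2 cells with an ARE-driven luciferase reporter; % of control where 0% means no effect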). The method, boiled down: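 ONE-Glo luminescence, read 30 min after reagent addition at room temperature, reflected ARE reporter activity in HepG2 cells that had been incubated with compound for 16 hr at 37 C in 1% dialyzed FBS.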

A short description of experiment [19]: qHTS assay for environmental chemicals that activate the Aryl hydrocarbon Receptor (AhR) signaling pathway (AID 651777; active = well fitted curve in the direction sought with a large enough effect; an effect the other way counts as inactive or inconclusive; note: % of control where 0% means no effect; nearly all actives have a fitted effect of over 15% in size). The following applies: 1A2-DRE human hepatoma cells, luciferase, 24 h; activation: stronger effect = higher value. The method, boiled down:
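Following a 24 hr incubation with test chemicals at 37 C and 5% CO2, 1A2-DRE human hepatoma cells received One-Glo reagent; after 30 min at room temperature, luciferase output reflected CYP1A2 induction via AhR.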

Each structure is given as a SMILES string. Several values for one entry are separate records, joined by “and”; a condition that tells them apart may be missing. Equal values may be shown once. Inconclusive results are not listed. Activity calls are given as the source filed them. Unless noted, calls come from the whole dose curve.

From PubChem BioAssay (NCATS) come the findings set out here.

Sequence of Peroxisome proliferator-activated receptor gamma (Homo sapiens) (P37231 whole entry, looked up): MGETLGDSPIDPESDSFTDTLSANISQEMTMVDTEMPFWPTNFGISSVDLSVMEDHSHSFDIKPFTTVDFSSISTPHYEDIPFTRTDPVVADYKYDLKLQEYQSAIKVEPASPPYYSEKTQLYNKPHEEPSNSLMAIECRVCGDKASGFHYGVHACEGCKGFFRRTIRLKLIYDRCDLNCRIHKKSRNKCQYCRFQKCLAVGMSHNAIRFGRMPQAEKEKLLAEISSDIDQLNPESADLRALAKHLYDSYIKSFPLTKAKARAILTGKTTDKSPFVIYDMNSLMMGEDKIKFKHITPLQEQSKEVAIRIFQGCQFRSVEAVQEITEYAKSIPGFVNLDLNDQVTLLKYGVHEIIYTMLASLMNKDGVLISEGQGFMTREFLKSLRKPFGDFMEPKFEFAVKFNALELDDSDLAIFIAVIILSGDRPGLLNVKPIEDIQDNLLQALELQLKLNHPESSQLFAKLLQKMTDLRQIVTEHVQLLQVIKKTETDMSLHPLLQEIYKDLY
Sequence of Tumor necrosis factor (Homo sapiens) (P01375 whole entry, looked up): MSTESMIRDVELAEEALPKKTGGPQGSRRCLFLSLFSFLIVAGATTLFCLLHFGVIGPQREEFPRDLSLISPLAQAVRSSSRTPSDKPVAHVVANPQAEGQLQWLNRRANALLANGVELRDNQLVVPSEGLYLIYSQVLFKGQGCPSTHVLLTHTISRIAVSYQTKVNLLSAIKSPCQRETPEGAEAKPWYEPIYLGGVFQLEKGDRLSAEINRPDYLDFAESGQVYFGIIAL
Sequence of Estrogen receptor (Homo sapiens) (P03372 whole entry, looked up): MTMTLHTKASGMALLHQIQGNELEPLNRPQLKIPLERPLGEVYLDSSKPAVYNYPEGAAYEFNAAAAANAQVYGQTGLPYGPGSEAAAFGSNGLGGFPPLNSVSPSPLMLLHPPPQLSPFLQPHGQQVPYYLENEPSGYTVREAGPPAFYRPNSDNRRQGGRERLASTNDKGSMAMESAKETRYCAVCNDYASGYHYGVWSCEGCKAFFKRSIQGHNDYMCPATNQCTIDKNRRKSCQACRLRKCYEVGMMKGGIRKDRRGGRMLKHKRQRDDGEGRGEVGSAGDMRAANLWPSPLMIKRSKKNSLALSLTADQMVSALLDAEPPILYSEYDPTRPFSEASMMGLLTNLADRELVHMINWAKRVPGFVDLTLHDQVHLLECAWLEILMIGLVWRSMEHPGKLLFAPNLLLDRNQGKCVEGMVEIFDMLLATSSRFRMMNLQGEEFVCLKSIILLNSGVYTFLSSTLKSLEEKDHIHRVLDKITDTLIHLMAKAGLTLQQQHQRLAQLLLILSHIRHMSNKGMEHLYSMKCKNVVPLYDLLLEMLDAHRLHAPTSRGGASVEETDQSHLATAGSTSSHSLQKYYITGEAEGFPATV
Sequence of Vitamin D3 receptor (Homo sapiens) (P11473 whole entry, looked up): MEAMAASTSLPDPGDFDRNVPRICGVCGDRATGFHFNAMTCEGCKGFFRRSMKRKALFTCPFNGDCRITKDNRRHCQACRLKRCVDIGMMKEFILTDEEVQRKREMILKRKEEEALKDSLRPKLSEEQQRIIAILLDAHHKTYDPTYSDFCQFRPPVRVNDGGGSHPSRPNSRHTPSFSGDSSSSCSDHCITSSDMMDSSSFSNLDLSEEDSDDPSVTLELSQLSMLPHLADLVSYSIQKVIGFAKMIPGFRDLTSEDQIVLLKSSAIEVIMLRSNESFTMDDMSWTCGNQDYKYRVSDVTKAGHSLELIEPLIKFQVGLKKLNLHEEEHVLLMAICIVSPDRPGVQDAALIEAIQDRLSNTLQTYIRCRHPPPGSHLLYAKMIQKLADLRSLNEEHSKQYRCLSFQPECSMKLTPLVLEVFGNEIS

With `CC(C)OC(=O)Cc1ccccc1`, the Potency entry in experiment [1], in experiment [2], in experiment [6], in [8] and in experiment [10] was “inactive” each time. For the same compound, the activation in [3] was 0.809% (inactive). The call in [4], in experiment [5] and in [9] was inactive. The activity change % (negative = inhibition) in experiment [7] was -4.91% (inactive).
Turning to `Nc1cc(Cl)cc(Cl)c1`, the Potency entry in experiment [1], in experiment [15], in experiment [6], in experiment [8], in [10] and in experiment [18] was “inactive” in each case. Further, the values for the activation in experiment [11] and in experiment [17] were -0.351% (inactive) and 0.8% (inactive), respectively. Further, the compound was called inactive in experiment [12], in experiment [14], in experiment [5], in experiment [16] and in experiment [9]. Moreover, in experiment [13], the max response is -13.8%.
For `CCC#N`, the Potency entry in experiment [1], in [6] and in experiment [18] was “inactive” throughout. In addition, the activation in [11] is -0.411% (inactive); in experiment [3], -7.32% (inactive); in experiment [17], -1.07% (inactive). For the same compound, the outcome in experiment [12], in [14], in [16] and in [9] was inactive. Also, in experiment [13], the max response was -1.4%. The activity change % (negative = inhibition) in [7] was -12.3% (inactive).
Regarding `Nc1ccc(Cc2ccc(N)cc2)cc1`, the Potency result in [1], in [15], in [6], in experiment [8], in experiment [10] and in [18] was “inactive” each time. The activation in experiment [11] is -2.78% (inactive) and 3.63% (inactive); in experiment [3], 1.44% (inactive) and -0.448% (inactive); in [17] it was -0.031% (inactive) and 0.544% (inactive); in [19] it was 1.41% (inactive) and 1.54% (inactive). Besides, the call in experiment [4], in [12], in experiment [14], in experiment [5] and in experiment [16] was inactive. In addition, in [13], the max response was 34.2% and -15.9%. Also, in experiment [7], the activity change % (negative = inhibition) was 11% (inactive) and -9.43% (inactive).
Regarding `CCBr`, the Potency entry in [1], in experiment [2], in [6], in [8] and in [10] was “inactive” each time. Further, the activation in experiment [3] is 4.52% (inactive); in [17], -0.926% (inactive). Besides, the compound was called inactive in [12], in [14] and in [9]. Moreover, in experiment [13], the max response came to 13.3%. In [7], the activity change % (negative = inhibition) is -4.65% (inactive).
As for `BrCCc1ccccc1`, the Potency result in [1], in [6], in experiment [8], in experiment [10] and in experiment [18] was “inactive” each time. Also, the result in experiment [4], in experiment [12], in [14] and in [5] was inactive. The max response in experiment [13] was -20.6%. For the same compound, the activity change % (negative = inhibition) in experiment [7] is -8.86% (inactive). The activation in experiment [17] was -1.06% (inactive); in [19], -0.177% (inactive).
In the case of `ClCC(Br)CBr` (stereo unspecified), the Potency entry in experiment [1], in experiment [2], in [6], in experiment [8], in [10] and in experiment [18] was “inactive” throughout. Besides, the activation in experiment [3] is -3.35% (inactive); in [17], -0.578% (inactive); in experiment [19], -0.863% (inactive). The compound was called inactive in experiment [16] and in experiment [9].
With `Cc1ccc(N)c(C)c1`, the Potency entry in [1], in [15], in [6] and in [18] was “inactive” each time. The activation in experiment [11] was 3.12% (inactive); in experiment [3] it was -0.661% (inactive); in experiment [19], -0.367% (inactive). In addition, the compound was classed as inactive in [4], in experiment [14], in experiment [5], in experiment [16] and in experiment [9]. Moreover, the max response in experiment [13] was determined as 14.7%. The activity change % (negative = inhibition) in [7] was 2.7% (inactive).
With `[O-][Cl+2]([O-])O`, the Potency result in experiment [1], in experiment [2], in experiment [8] and in experiment [18] was “inactive” in each case. Also, the activation in [11] is -2.85% (inactive); in [17], -0.919% (inactive); in experiment [19], 0.0972% (inactive). For the same compound, the result in experiment [5] was inactive.
